# ELG1 DNA repair: ELG1-dependent DNA repair inhibition; Potency, µM (doses to about 46.1 µM), for inactives: at the top dose activity change, negative = inhibition, actives largely listed as inhibitors; HEK293T ELG1-luciferase reporter, luminescence, 16 h; DNA damage induced by 5-fluorouridine; 2.3% of 330,000 active; AID 504467; also: % is scaled to controls: 0 for no effect and ±100 for the full control effect; nearly all actives have a fitted effect of over 55% in size
#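 Cells (2,000 per well) received 5-fluorouridine plus test compound or DMSO and were incubated 16 hr at 37 °C, 5% CO2. Luciferase activity was read by luminescence 30 min after ONE-Glo addition; signal suppression marked inhibition of damage-induced ELG1 function.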
# SW480 rerep: inducers of DNA re-replication in SW480 colon cancer cells; SW480 DNA re-replication, Hoechst DNA content imaging, 48 h; 1.8% of 340,000 active; Potency, µM (top dose mostly 46.1 µM), inactives show at the top dose re-replication activation, hits mostly activators; also: % of control where 0% means no effect; nearly all actives have a fitted effect of over 55% in size
#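 Cells (250 per well) received 23 nL compound or DMSO by pin tool and were kept 48 hr at 37 C, 5% CO2. Nuclei were then stained with Hoechst for 40 min and scanned for DNA content.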
# MCF10A rereplic: inducers of DNA re-replication in MCF 10A breast cells; MCF 10A DNA re-replication, Hoechst nuclear intensity, 48 h; 2.9% of 350,000 active; Potency, µM (series often up to 46.1 µM), inactives show top-dose activity, positive = re-replication, actives largely listed as activators; also: % of control where 0% means no effect; nearly all actives have a fitted effect of over 50% in size
# KB-3-1 cytotox: kills parental KB-3-1 adenocarcinoma cells | KB-3-1 viability, CellTiter-Glo ATP luminescence, 72 h | Potency, µM (top dose mostly 46.1 µM), hits mostly cytotoxic | 1.4% of 400,000 active | AID 1347075; also: % is scaled to controls: 0 for no effect and ±100 for the full control effect; nearly all actives have a fitted effect of over 60% in size
#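 Cytotoxicity measured as CellTiter-Glo luminescence after 72 h at 37 C. Compound titrations were pinned onto drug-naive KB-3-1 parental adenocarcinoma cells grown in DMEM with 10% FBS, and normalized data fitted to concentration-response curves.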
# KB-V1 MDR tox: kills drug-selected multidrug resistant KB-V1 cells | Potency, µM (titrated, usually from 46.1 µM), most hits filed as cytotoxic | KB-V1 MDR cells viability, CellTiter-Glo, 72 h | AID 1347076 | 3.4% of 400,000 active; also: % is scaled to controls: 0 for no effect and ±100 for the full control effect; nearly all actives have a fitted effect of over 60% in size
#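 KB-V1, DMEM (no phenol red) + 10% FBS; cpd pin-transferred, titration series; 72 h, 37 degrees C; CellTiter-Glo, luminescence. Data normalized, curve-fit.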
# * = called active by the depositor; i = inactive; ? = inconclusive; . = not tested or not shown; [ ] = remark or other dose. This is a sample that favours compounds with a hit; in the whole collection about 8.1% have one here. Calls follow the shape of the dose curve; as a rule, active = well fitted curve in the direction sought with a large enough effect; inconclusive = small, poorly fitted or top-dose-only effect, or another doubt; inactive = no such curve, though single readings can be large; an effect the other way counts as inactive or inconclusive. Potency is read from the fitted curve at half-maximal effect.
SMILES,ELG1 DNA repair,SW480 rerep,MCF10A rereplic,KB-3-1 cytotox,KB-V1 MDR tox
COc1ccccc1NC(=O)Cn1nnc(-c2ccccc2NS(=O)(=O)c2ccccc2)n1,?,?,7%,?,5.8µM*
Oc1ccc(F)c2cccnc12,-3%,?,?,i,i
CC1=CC(=O)C=C(C)C1=NOC(=O)c1cccc([N+](=O)[O-])c1,-16%,7%,?,i,?
COc1cc(OC)c(C2C(C(=O)Nc3ccc(C)cc3C)=C(C)Nc3ncnn32)cc1OC (stereo unspecified),-1%,1%,6%,i,i
C=CCSc1cc(C)nc2c(-c3ccccc3)cnn12,?,?,11%,?,8.2µM*
CC(C)CCSc1nc(N2CCOCC2)c2c(c1C#N)CC(C)(C)OC2,12µM*,22%,?,i,8.2µM*
Cc1nn(-c2ccccc2)c(Cl)c1/C=N/NC(=O)c1cccc(S(=O)(=O)N2CCCC2)c1,13µM*,-1%,1%,i,i
Cc1nc(SCC(=O)Nc2ccc(F)cc2)c2oc3ccccc3c2n1,14%,-7%,?,i,i
Cc1ccccc1C(=O)Nc1cc(S(=O)(=O)N2CCCCC2)ccc1N1CCN(C)CC1,9%,13%,-13%,?,?
CCn1c(CN2CCOCC2)nc2cc(NC(=O)c3ccc([N+](=O)[O-])cc3)ccc21,.,.,.,16µM*,?
Cc1ccc(NC(=O)Cn2cc(C=O)c3ccccc32)cc1,-14%,15µM*,29%,i,i
NC(=O)/C(=N\OC(=O)c1ccco1)c1nc(-c2ccc(Br)cc2)cs1,1%,16%,12%,?,9.2µM*
c1ccc(-c2csc3ncnc(NCC4COc5ccccc5O4)c23)cc1 (stereo unspecified),?,2%,26µM*,1.6µM*,23µM*
CC(SCc1cc(=O)n2c([nH]c3ccccc32)c1C#N)C(=O)O (stereo unspecified),-12%,-3%,-2%,i,?
COc1cccc(/C=N/Nc2ncnc3scc(-c4ccccc4)c23)c1O,7.3µM*,?,13µM*,?,?
CCC(C)NS(=O)(=O)c1ccc(S(=O)(=O)N2CCCC3(CCCCC3)C2)cc1 (stereo unspecified),?,8%,?,5.8µM*,3.7µM*
Oc1c(CN2CCCCC2)cc(COCc2ccccc2)c2cccnc12,-7%,3.2µM*,16µM*,5.2µM*,?
CC1C(=O)N(Cc2cn(CC3CCCCC3)nn2)CCS(=O)(=O)N1Cc1ccc(-c2ccc(Cl)c(Cl)c2)cc1 (stereo unspecified),.,.,.,i,i
O=C(CC(O)c1ccccc1)Nc1ccccn1 (stereo unspecified),.,-1%,2%,i,i
c1ccc(CSc2ncnc3sccc23)cc1,?,-2%,-3%,i,i
COC(=O)[C@@H]1C[C@@H]2CC[C@@H](O)C[C@@H]2N1Cc1ccc(OC)cc1,22%,?,-3%,i,i
CC(C)Cc1ccc(CN2CCCC(NC(=O)Cn3cnnn3)C2)cc1 (stereo unspecified),3%,1%,?,i,?
O=C(Nc1ccc(F)cc1)C1CC(=O)n2ncnc2N1 (stereo unspecified),?,-7%,1%,i,i
COCCN(C(=O)COC(=O)c1ccc(Br)o1)c1c(N)n(Cc2ccccc2)c(=O)[nH]c1=O,.,.,.,i,i
Cc1nn(-c2ccccc2)c(Cl)c1/C=N/NC(N)=O,?,?,-21%,?,2.1µM*
SMILES,ELG1 DNA repair,SW480 rerep,MCF10A rereplic,KB-3-1 cytotox,KB-V1 MDR tox
CC(=O)Nc1ccc(S(=O)(=O)N2CCC(C(=O)c3ccc(F)cc3)CC2)cc1,-17%,2%,9%,i,i
CCOc1ccc2nc(SCC(=O)N3CCCCCC3)c(C#N)cc2c1,-22%,9%,16%,i,i
CC(=O)Nc1ccc(/C=N/Nc2nc3ccccc3[nH]2)cc1,?,23%,7%,23µM*,i
COc1cccc(OCCn2cc(C(=O)c3ccco3)c3ccccc32)c1,?,-3%,18%,i,21µM*
Cc1ccc(Cl)c(OCCCCN(C)Cc2ccccc2)c1,-4%,4%,8%,i,21µM*
CCOC(=O)c1sc(NC(=O)c2cccc(S(=O)(=O)N3CCN(C)CC3)c2)cc1C,-5%,-1%,-2%,i,i
COc1ccccc1NC(=O)c1c(N=Cc2c(O)ccc3ccccc23)cnn1C,?,?,?,21µM*,?
O=S(=O)(c1ccc(Br)cc1)N1CCCN(Cc2ccccc2F)CC1,-4%,-1%,?,i,i
CC(C)C(C(=O)OCC(=O)c1cccc([N+](=O)[O-])c1)N1C(=O)[C@@H]2[C@H]3CC[C@H](C3)[C@@H]2C1=O (stereo partly specified),-2%,-20%,-72%,i,21µM*
COc1cccc(/C=C2\SC(=S)N(CC(=O)N(C)C3CCS(=O)(=O)C3)C2=O)c1 (stereo unspecified),0%,?,?,i,i
Cc1cc(C(=O)Nc2ccc(Nc3ccccc3)cc2)ccc1[N+](=O)[O-],?,18%,?,?,?
Cc1ccn2cc(-c3cccc(NS(C)(=O)=O)c3)nc2c1,?,0%,-13%,i,i
CC(C)c1cccc(C(C)C)c1OC(=O)NC(=O)c1c(F)cccc1F,7%,2%,-2%,i,i
CCOc1ccc(C(C(=O)NC2CCCCC2)N(C(=O)Cc2cccs2)c2ccc(-n3cnnn3)c(OC)c2)cc1 (stereo unspecified),25%,?,24%,?,i
COc1ccc(CNC(=O)c2cccc3c2C(=O)N(CC2CCCO2)C3)cc1 (stereo unspecified),-10%,-1%,0%,i,i
COc1cnc(-c2ccccn2)nc1Sc1c(Cl)cccc1Cl,?,15µM*,?,?,2.9µM*
Cc1ccc(NC(=O)Nc2cccc([N+](=O)[O-])c2)cc1F,?,5%,?,?,16µM*
CCOC(=O)C1=C(CSc2nc(CC)c(C)cc2C#N)OC(N)=C(C#N)C1c1ccccc1 (stereo unspecified),5%,18%,?,i,i
CCN(CC)CCN(C(=O)c1ccc2c(c1)CCCC2)c1nc2ccc(OC)cc2s1,4%,0%,?,i,i
O=C(C#Cc1ccccc1)Nc1cccc(F)c1,?,?,?,23µM*,?
CCOc1cc(C)c(S(=O)(=O)Nc2ccc3cn[nH]c3c2)cc1C,-1%,-1%,-2%,21µM*,?
COc1cc(-c2[nH]ncc2CN(C)Cc2nonc2C)cc(OC)c1OC,7%,-26%,-3%,i,?
CCOC(=O)C1=C(CSc2nc(-c3ccccc3)ccc2C#N)OC(N)=C(C#N)C1c1ccc(OC)cc1 (stereo unspecified),?,?,16µM*,i,i

# Screens deposited in PubChem by National Center for Advancing Translational Sciences (NCATS).
